# Data as given in the supplement of paper PMC8728848.
# The entries come from a sample that favours the strongest signals as a whole.
# B1: Glycodelin A (Homo sapiens), P09466 (protein)
# chain: MLCLLLTLGVALVCGVPAMDIPQTKQDLELPKLAGTWHSMAMATNNISLMATLKAPLRVHITSLLPTPEDNLEIVLHRWENNSCVEKKVLGEKTENPKKFKINYTVANEATLLDTDYDNFLFLCLQDTTTPIQSMMCQYLARVLVEDDEIMQGFIRAFRPLPRHLWYLLDLKQMEEPCRF
# Legend:
# Experiment in all cases: glycan array binding signal (z-score within array); higher = stronger binding
# Conditions in all cases: glycan notation: IUPAC condensed, linker removed
# Fuc(a1-2)Gal(b1-3)GalNAc = biological target: Fuc(a1-2)Gal(b1-3)GalNAc
# How it was run: (§1)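 Negative Z-scores can be read as non-binding. The Z-score is calculated within each array and then averaged across arrays of one protein sequence at different concentrations or buffers and across linkers. Arrays, 3228 in all, were curated from the Consortium for Functional Glycomics database and kept only where the protein sequence was available.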
# [1] = biological target: Fuc(a1-2)Gal(b1-3)GalNAc(b1-3)Gal
# How it was run: as §1
# [2] = biological target: Fuc(a1-2)Gal(b1-3)GalNAc(b1-3)Gal(a1-4)Gal(b1-4)Glc
# How it was run: as §1
# Fuc(a1-2)Gal(b1-3)GlcNAc = biological target: Fuc(a1-2)Gal(b1-3)GlcNAc
# How it was run: as §1
# [3] = biological target: Fuc(a1-2)[GalNAc(a1-3)]Gal(b1-4)[Fuc(a1-3)]GlcNAc
# How it was run: as §1
# Gal(a1-3)Gal(b1-3)GlcNAc = biological target: Gal(a1-3)Gal(b1-3)GlcNAc
# How it was run: as §1
# [4] = biological target: Gal(b1-3)GalNAc(b1-3)Gal(a1-4)Gal(b1-4)Glc
# How it was run: as §1
# [5] = biological target: Gal(b1-3)[Fuc(a1-4)]GlcNAc
# How it was run: as §1
# [6] = biological target: Gal(b1-3)[Fuc(a1-4)]GlcNAc(b1-3)Gal(b1-4)GlcNAc
# How it was run: as §1
# [7] = biological target: Gal(b1-4)GlcNAc(b1-3)GalNAc
# How it was run: as §1
# [8] = biological target: Gal3S(b1-3)[Fuc(a1-4)]GlcNAc
# How it was run: as §1
# GalNAc(a1-3)Gal = biological target: GalNAc(a1-3)Gal
# How it was run: as §1
# [9] = biological target: GlcNAc(b1-3)[GlcNAc(b1-6)]GalNAc
# How it was run: as §1
# GlcNAc(b1-4)GlcNAc = biological target: GlcNAc(b1-4)GlcNAc
# How it was run: as §1
# [10] = biological target: GlcNAc(b1-6)Gal(b1-4)GlcNAc
# How it was run: as §1
# [11] = biological target: Man(a1-2)Man(a1-2)Man(a1-6)[Man(a1-3)]Man
# How it was run: as §1
# [12] = biological target: Man(a1-2)Man(a1-3)[Man(a1-2)Man(a1-6)]Man
# How it was run: as §1
# [13] = biological target: Man(a1-2)Man(a1-6)[Man(a1-3)]Man(a1-6)[Man(a1-2)Man(a1-2)Man(a1-3)]Man
# How it was run: as §1
# [14] = biological target: Neu5Ac(a2-3)Gal(b1-3)GalNAc(b1-4)[Neu5Ac(a2-3)]Gal(b1-4)Glc
# How it was run: as §1
# [15] = biological target: Neu5Ac(a2-3)Gal(b1-4)GlcNAc(b1-3)Gal(b1-3)GlcNAc
# How it was run: as §1
# [16] = biological target: Neu5Ac(a2-3)Gal6S(b1-4)[Fuc(a1-3)]GlcNAc
# How it was run: as §1
# [17] = biological target: Neu5Ac(a2-6)Gal(b1-4)GlcNAc(b1-2)Man(a1-3)[GlcNAc(b1-2)Man(b1-4)GlcNAc(b1-2)Man(a1-6)]Man(b1-4)GlcNAc(b1-4)GlcNAc
# How it was run: as §1
# Neu5Ac(a2-6)GalNAc = biological target: Neu5Ac(a2-6)GalNAc
# How it was run: as §1
# [18] = biological target: Neu5Ac(a2-8)Neu5Ac(a2-8)Neu5Ac(a2-8)Neu5Ac(a2-3)[GalNAc(b1-4)]Gal(b1-4)Glc
# How it was run: as §1
# Neu5Ac(b2-6)GalNAc = biological target: Neu5Ac(b2-6)GalNAc
# How it was run: as §1
binder,measurement,setting,value
B1,glycan array binding signal (z-score),Fuc(a1-2)Gal(b1-3)GalNAc,-0.421
same,glycan array binding signal (z-score),[1],-0.414
same,glycan array binding signal (z-score),[2],-0.485
same,glycan array binding signal (z-score),Fuc(a1-2)Gal(b1-3)GlcNAc,-0.318
same,glycan array binding signal (z-score),[3],-0.439
same,glycan array binding signal (z-score),Gal(a1-3)Gal(b1-3)GlcNAc,4.32
same,glycan array binding signal (z-score),[4],-0.473
same,glycan array binding signal (z-score),[5],0.183
same,glycan array binding signal (z-score),[6],1.52
same,glycan array binding signal (z-score),[7],-0.373
same,glycan array binding signal (z-score),[8],3.69
same,glycan array binding signal (z-score),GalNAc(a1-3)Gal,-0.099
same,glycan array binding signal (z-score),[9],-0.397
same,glycan array binding signal (z-score),GlcNAc(b1-4)GlcNAc,-0.002
same,glycan array binding signal (z-score),[10],-0.5
same,glycan array binding signal (z-score),[11],-0.508
same,glycan array binding signal (z-score),[12],-0.43
same,glycan array binding signal (z-score),[13],-0.427
same,glycan array binding signal (z-score),[14],-0.406
same,glycan array binding signal (z-score),[15],-0.449
same,glycan array binding signal (z-score),[16],-0.448
same,glycan array binding signal (z-score),[17],2.02
same,glycan array binding signal (z-score),Neu5Ac(a2-6)GalNAc,4.31
same,glycan array binding signal (z-score),[18],4.64
same,glycan array binding signal (z-score),Neu5Ac(b2-6)GalNAc,3.68
